Reference: PubChem BioAssay (NCATS)
Records with an inconclusive call do not appear. A call without a number means that no potency is given here. The source made the active and inactive calls. Calls follow the shape of the dose curve; as a rule, active = well fitted cell-killing curve with a large enough effect; inconclusive = small, poorly fitted or top-dose-only effect, or effect the other way; inactive = flat fitted curve, though single readings scatter. *1 amine or outer side, *2 acyl side, *3 side chain or, on linkers, in order; H or OH if unused. Where a SMILES comes first, the peptide text is derived from it. [ ]: non-standard residue; d: D form. The star is where a group is joined. X13 = O=C(C(CC(O)CO)O[*:1])[*:2]; NMeV = CN[CH](C(=O)O)C(C)C; βNA = c1ccc2cc(N*)ccc2c1; Cbz = O=C(OCc1ccccc1)*; NMeA = CN[CH](C)C(=O)O; βAla = NCCC(=O)O

These molecules were tested on Tov112D (assay: Primary qHTS to identify gynecologic anti-cancer compounds using libraries of approved drugs and bioactive compounds (AID 1345084; also: nearly all actives have a fitted effect of over 55% in size)). Conditions: Gynecologic cancer cell panel viability, ATPlite luminescence, 48 h; series mostly up to 57.5 µM.
Outline: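 Five-point cytotoxicity, 48 h drug exposure at 37 C, 5% CO2, on cells seeded 16 h beforehand. ATP content read by ATPlite luminescence.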

SMILES	Potency	activity change, negative = cytotoxicity
NC(N)=NCCC[C@H](NC(=O)c1sccc1NS(=O)(=O)c1cccc2nsnc12)C(=O)O	inactive	–
Nc1ccc(-n2nc(C(F)(F)F)cc2C(F)(F)F)cc1	inactive	–
C[C@H](O)C(O)(C(=O)OCc1ccccc1NC(=O)CCC(N)C(=O)O)[C@H](C)O (some centres undefined)	inactive	–
CC[C@H](NC(=O)c1c(O)c(-c2ccccc2)nc2ccccc12)c1ccccc1	inactive	–
CC/C=C/C(O)C(O)C1=C(C)C(=O)C2(O1)C(=O)NC(OC)(C(=O)c1ccccc1)C2O (centres undefined)	inactive	–
Fc1cccc(CN(C2=NCCN2)c2c(Cl)cccc2Cl)c1	inactive	–
O=C(O)CCc1cccc(O)c1O[C@@H]1O[C@H](CO)[C@@H](O)[C@H](O)[C@H]1O	inactive	–
CCC(C)/C=C(C)/C=C/C1=CC2=CC(=O)C(C)(O)C(OC(C)=O)C2CO1 (centres undefined)	inactive	–
CC1CC(O)/C=C/C(O)/C=C\C(=O)O1 (centres undefined)	inactive	–
CC(C)CC(NC(=O)OCc1ccccc1)C(=O)NC(CC(C)C)C(=O)NC(CCC(=O)O)C(=O)Nc1ccc2ccccc2c1 (stereo not drawn) (Cbz-Leu-Leu-Glu-βNA; configuration not given here)	inactive	–
COCc1c(O)c(C(=O)O)c(C)c2c1OC(=O)c1c(C)cc(O)c(CO)c1O2	inactive	–
C=C(C(=O)O)C1CC(O)C2(C)CCCC(C)(O)C2C1 (centres undefined)	inactive	–
C=C[C@H]1[C@H](O[C@@H]2O[C@H](CO)[C@@H](O)[C@H](OC(=O)/C=C/c3ccc(O)c(OC)c3)[C@H]2O)OC=C2C(=O)OCC[C@]21O	inactive	–
COC(=O)C1(O)C(OC(C)=O)CCC2C3(CC(c4ccoc4)OC3=O)C(C)=CCC21C(=O)OC (centres undefined)	inactive	–
O=C(Nc1cc(-c2ccccc2)nn1-c1ccccc1F)c1ccc([N+](=O)[O-])cc1	inactive	–
Cc1sc(C)c(C(=O)NC2(c3ccc(C(=O)O)cc3)CC2)c1Cc1ccc(C(F)(F)F)cc1	inactive	–
COc1cc([C@@H](O[C@@H]2O[C@H](CO)[C@@H](O)[C@H](O)[C@H]2O)[C@@H]2CO[C@H](c3ccc(O)c(OC)c3)[C@H]2CO)ccc1O	inactive	–
CC(C)NC(=O)c1ccc(C#Cc2ccncc2)cn1	inactive	–
O=C(O)CC/C=C\C[C@H]1CO[C@@H](c2ccccc2Cl)O[C@H]1c1ccccc1O	inactive	–
CC(C)=CCc1cc(O[C@@H]2O[C@H](CO[C@@H]3OC[C@](O)(CO)[C@H]3O)[C@@H](O)[C@H](O)[C@H]2O)ccc1O	inactive	–

SMILES	Potency	activity change, negative = cytotoxicity
CC1(C)[C@@H]2CC=C(CO[C@@H]3O[C@H](CO[C@@H]4OC[C@H](O)[C@H](O)[C@H]4O)[C@@H](O)[C@H](O)[C@H]3O)[C@H]1C2	inactive	–
COc1ccc(C2C(C(=O)O)C(C(=O)O)C2c2ccc(OC)cc2O[C@@H]2O[C@H](CO)[C@@H](O)[C@H](O)[C@H]2O)c(O[C@@H]2O[C@H](CO)[C@@H](O)[C@H](O)[C@H]2O)c1 (some centres undefined)	inactive	–
C=C(C)C1CCC2(C(=O)OC3OC(COC4OC(CO)C(O)C(O)C4O)C(OC4OC(C)C(O)C(O)C4O)C(O)C3O)CCC3(C(=O)O)C(CCC4C5(C)CCC(=O)C(C)(C)C5CCC43C)C12 (centres undefined)	–	-0.367% [at 11.6 µM] (inactive)
CC1=C(CC/C(C)=C/C(=O)O)[C@@]2(C)CCCC(C)(C)C2CC1=O (some centres undefined)	inactive	–
C[C@]12CCC[C@](C)(C(=O)O)C1[C@@H](O)[C@@H](O)C13CC(CCC12)C(CO)(O[C@@H]1O[C@H](CO)[C@@H](O)[C@H](O)[C@H]1O)C3 (some centres undefined)	inactive	–
COc1cc(O)cc(C)c1C(=O)O[C@H]1[C@@H](O)[C@@H](n2ccc(=O)[nH]c2=O)O[C@@H]1CO	inactive	–
C=C1C(=O)O[C@@H]2C[C@]3(C)[C@@H](CCC(C)=O)[C@@H]3C[C@H]12	inactive	–
C=C1CC[C@@]2(OC1)O[C@H]1CC3[C@@H]4CC=C5C[C@@H](O)C[C@@H](O[C@@H]6OC[C@H](O)[C@H](O)[C@H]6O[C@@H]6O[C@@H](C)[C@H](O)[C@@H](O)[C@H]6O)[C@]5(C)C4CC[C@]3(C)[C@H]1[C@@H]2C (some centres undefined)	inactive	–
C/C=C(\C)C(=O)OCC1OC(OCC2OC(OC3(CO)OC(CO)C(O)C3O)C(O)C(O)C2O)C(O)C(O)C1O (centres undefined)	inactive	–
COC(=O)C1=CO[C@@H](O[C@@H]2O[C@H](CO)[C@@H](O)[C@H](O)[C@H]2O)/C(=C\CO)[C@@H]1CC(=O)OCCc1ccc(O)cc1	inactive	–
CCC(C)C1NC(=O)C2CCCN2C(=O)C(CC(O)CO)OC(=O)CCNC(=O)C(C)N(C)C(=O)C(C(C)C)N(C)C1=O (centres undefined) (cyclo([X13]PI[NMeV][NMeA][βAla]); configuration not given here)	inactive	–
O=C(C[C@@H]1C(C(=O)O)=CO[C@@H](O[C@@H]2O[C@H](CO)[C@@H](O)[C@H](O)[C@H]2O)/C1=C\CO)OCCc1ccc(O)cc1	inactive	–
COC(=O)[C@H](O)[C@H]1C(C)(C)[C@H](OC(C)=O)[C@@]2(O)C(=O)[C@]1(C)C1CC[C@]3(C)C(CC(=O)O[C@H]3c3ccoc3)[C@]13O[C@@H]32 (some centres undefined)	inactive	–
CC(=O)c1c(C)cccc1O[C@@H]1O[C@H](CO)[C@@H](O)[C@H](O)[C@H]1O	inactive	–
C/C=C(\C)C(=O)OC1CC2C(CC=C3CC(OC4CC(OC)C(OC5CC(OC)C(OC6CC(OC)C(OC7CC(OC)C(OC8CC(OC)C(OC9OC(CO)C(O)C(O)C9O)C(C)O8)C(C)O7)C(C)O6)C(C)O5)C(C)O4)CCC32C)C2(O)CCC(C(C)=O)C12C (centres undefined)	–	-1.72% [at 6.55 µM] (inactive)
COc1ccc2[nH]c(S(=O)Cc3ncc(C)c(OC)c3C)nc2c1 (centres undefined)	inactive	–
COc1cc(C)c(C(=O)OC2C(C)OC(OC3CCC(C)C4C3C=C(C)C3/C(C)=C\CC/C(C)=C/C5(C)C=C(C(=O)O)C(C)CC56OC(=O)/C(=C(\O)C34C)C6=O)C(O)C2O)c(OC)c1 (centres undefined)	–	1.96% [at 11.6 µM] (inactive)
COc1ccc(/C=C/C(=O)O[C@@H]2[C@@H](O[C@@H]3O[C@H](CO)[C@@H](O)[C@H](O)[C@H]3O)[C@@H](O)[C@H](O[C@H]3C4C=CO[C@@H](O[C@@H]5O[C@H](CO)[C@@H](O)[C@H](O)[C@H]5O)C4[C@@]4(CO)O[C@@H]34)O[C@H]2C)cc1 (some centres undefined)	–	0.569% [at 11.6 µM] (inactive)
CC(C)C1NC(=O)C(CC2(O)c3ccccc3N3C(=O)C(Cc4ccccc4)NC32)NC1=O (centres undefined)	inactive	–
